Assay results published in PubChem BioAssay AID949 (Emory University Molecular Libraries Screening Center, 2007).
The list shows a part of the results. Activity calls are given as the source filed them.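 The calls were made as follows: active = yeast growth recovered at 30 hours, either rising with dose fitted slope above 0.001 or with average optical density gain above 0.07 (some results past the limit were not filed as active); inactive = growth falling with dose or no effect.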

assay: SDO1-depleted yeast growth rescue, concentration-response, diseases of bone marrow failure, JHY4D, OD600 (AID 949);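 as to OD recovery: gain in OD600 from 0 h to 30 h averaged across all seven doses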; conditions: S. cerevisiae JHY4D (SDO1-depleted) growth rescue, OD600, 30 h, efflux-deficient strain, SNQ2 and PDR5 mutated; OD recovery: stronger effect = higher value; dose-response slope: measured here: 30 h OD slope vs dose

Structure (SMILES)	OD recovery	dose-response slope
CC(C)OC(=O)c1c(NC(=O)c2ccco2)sc2c1CCCC2	0.0368 (inactive)	0.000949
CS(=O)(=O)Nc1ccc(C(=O)N2CCCC2)cc1	0.0956 (active)	0.000226
O=C(COC(=O)/C=C/c1cccc(Cl)c1)NCCc1ccccc1	0.091 (active)	-0.000894
COc1ccc(OCC(=O)NNC(=O)c2ccc(-c3ccccc3)cc2)cc1	0.0649 (inactive)	-0.000252
CN(C)c1ccc(Nc2c3c4c(cccc4n(C)c2=O)C(=O)c2ccccc2-3)cc1	0.0269 (inactive)	-0.000458
COc1cccc(-c2nnc(NC(=O)c3ccc(S(=O)(=O)N(CC(C)C)CC(C)C)cc3)o2)c1	0.0821 (active)	-0.000585
COc1ccc(-c2nnco2)cc1OC	0.0477 (inactive)	0.000454
COc1ccc(/C(C)=N/NC(=O)CCC(=O)Nc2ccc(Cl)cc2Cl)c(OC)c1	0.11 (active)	0.000741
CC(=O)Nc1ccc(S(=O)(=O)NCCc2ccccc2)cc1	0.0591 (inactive)	0.00092
Cc1[nH]c2ccccc2c1C(=O)CSCC(=O)O	0.11 (active)	-0.000672
O=C(CSc1nc(-c2ccco2)cc(C(F)(F)F)n1)NCc1cccs1	0.072 (active)	0.00107
CCOc1cccc2c1OC1(CCCCC1)N1N=C(c3cccnc3)CC21 (configuration not stated)	0.0606 (inactive)	-0.000222
Cc1oc2nc(SCC(=O)NCc3cccnc3)nc(N)c2c1C	0.0937 (active)	0.000887
O=S(=O)(/N=C(/Nc1ccccn1)c1ccccc1)c1ccc(Cl)cc1	0.0469 (inactive)	0.000638
COc1ccc(CNC(=O)c2c(C)cc(=O)oc2C)cc1OC	0.0773 (active)	0.000182
COc1cc(OC)nc(S(C)(=O)=O)n1	0.0647 (inactive)	0.000101
